# Source: the antibiotic and cytotoxicity screens of Wong et al. (2023)
# Out of some 39,000 compounds screened, about 3,300 (8.5%) were called active. The entries come from a sample that favours actives as a whole.
# Test system: HepG2
# Assay: cytotoxicity call (relative viability < 0.9)
# Conditions: 10 µM
row,SMILES,cytotoxicity call
1,CC(C)CN[C@H]1CCS(=O)(=O)C1,inactive
2,C[C@@H]1CN([C@H](C)CO)C(=O)Cc2cc(NC(=O)C3CCCCC3)ccc2O[C@H]1CN(C)C(=O)Nc1cccc2ccccc12,inactive
3,O=C(O)c1cccnc1,inactive
4,Cc1noc(C)c1S(=O)(=O)Nc1ccc2c(c1)CC(=O)N([C@@H](C)CO)C[C@@H](C)[C@H](CN(C)C(=O)Nc1ccccc1)O2,inactive
5,COc1ccc2c3c(n(c2c1)C)[C@H](CO)N(C[C@]13CN(Cc2ccncc2)C1)C(=O)CN1CCOCC1,inactive
6,Cc1cc(=O)n2ncnc2[nH]1,inactive
7,C[C@@H]1CCCCO[C@@H](CN(C)C(=O)CCC(F)(F)F)[C@H](C)CN([C@H](C)CO)C(=O)c2cc(NC(=O)NC3CCCCC3)ccc2O1,inactive
8,C[C@@H]1CCCCO[C@H](CN(C)Cc2ccc(Cl)c(Cl)c2)[C@@H](C)CN([C@@H](C)CO)C(=O)c2cc(NC(=O)C3CCCCC3)ccc2O1,active
9,CN(Cc1cnc2nc(N)nc(N)c2n1)c1ccc(C(=O)N[C@@H](CCC(=O)O)C(=O)O)cc1,active
10,CCC[C@@H](N[C@H]1CCS(=O)(=O)C1)C(=O)O,inactive
11,CCCNc1nc(Nc2ccc(C#N)cc2)ncc1C#CCCCNC(=O)[C@H](C)N(C)C(=O)/C=C/CN(C)C,active
12,C[C@@H]1CN([C@@H](C)CO)C(=O)c2cc(NS(=O)(=O)c3cn(C)cn3)ccc2O[C@@H](C)CCCCO[C@H]1CN(C)C(=O)Nc1cccc2ccccc12,inactive
13,C[C@@H]1CN([C@@H](C)CO)C(=O)CCCn2nncc2CO[C@@H]1CN(C)C(=O)Nc1ccccc1C(F)(F)F,inactive
14,COc1ccc(S(=O)(=O)N(C)C[C@@H]2Oc3c(NC(=O)Nc4c(C)noc4C)cccc3C(=O)N([C@H](C)CO)C[C@@H]2C)cc1,inactive
15,Cc1noc(C)c1S(=O)(=O)Nc1ccc2c(c1)C(=O)N([C@@H](C)CO)C[C@@H](C)[C@H](CN(C)C(=O)Nc1ccc(C(F)(F)F)cc1)OCCCC[C@H](C)O2,inactive
16,O=C(CCCCCCC(=O)Nc1ccc([C@H]2C[C@@H](CSc3nc(-c4ccccc4)c(-c4ccccc4)o3)O[C@H](c3ccccc3)O2)cc1)NO,inactive
17,COc1ccc(S(=O)(=O)Nc2ccc3c(c2)C(=O)N([C@@H](C)CO)C[C@@H](C)[C@@H](CN(C)Cc2ccc4c(c2)OCO4)OCCCC[C@@H](C)O3)cc1,inactive
18,C[C@@H]1CCCCO[C@@H](CN(C)Cc2ccc(Cl)c(Cl)c2)[C@@H](C)CN([C@H](C)CO)C(=O)c2cc(NC(=O)Nc3ccc(C(F)(F)F)cc3)ccc2O1,inactive
19,COC(=O)C1=C(C)NC(C)=C(C(=O)OCC(C)C)[C@@H]1c1ccccc1[N+](=O)[O-],inactive
20,CN1C(=O)c2cc(NC(=O)c3ccc(F)cc3)ccc2OC[C@@H]2O[C@@H](CC(=O)N3CCOCC3)CC[C@H]21,active
21,O=C(O)c1cccnc1Nc1cccc(C(F)(F)F)c1,inactive
22,C[C@@H]1CN([C@@H](C)CO)C(=O)c2ccccc2-c2ccccc2CO[C@@H]1CN(C)Cc1ccc(-c2ccccc2)cc1,inactive

row,SMILES,cytotoxicity call
1,C[C@@H]1CN([C@@H](C)CO)C(=O)c2cc(NC(=O)Cc3ccccc3)ccc2O[C@@H](C)CCCCO[C@@H]1CN(C)S(=O)(=O)c1ccc(F)cc1,inactive
2,C[C@](N)(Cc1ccc(O)cc1)C(=O)O,inactive
3,O=C1CSC(=Nc2nccs2)N1,inactive
4,O=C(C[C@@H]1CC[C@@H](NS(=O)(=O)c2ccccc2F)[C@@H](CO)O1)NCCCN1CCOCC1,inactive
5,COc1ccccc1CNC(=O)C[C@@H]1C[C@@H]2c3cc(NC(=O)c4ccc5c(c4)OCO5)ccc3O[C@@H]2[C@H](CO)O1,inactive
6,C[C@H]1CN([C@@H](C)CO)C(=O)c2cccc(NS(=O)(=O)c3ccc(F)cc3)c2O[C@@H]1CN(C)C(=O)Nc1ccc(C(F)(F)F)cc1,inactive
7,CC(C)NC(=O)Nc1cccc2c1O[C@H](CN(C)S(=O)(=O)c1ccccc1)[C@@H](C)CN([C@H](C)CO)C2=O,inactive
8,C[C@H]1CN([C@@H](C)CO)C(=O)c2cc(NS(=O)(=O)c3ccc(Cl)cc3)ccc2O[C@@H]1CN(C)Cc1ccc(-c2ccccc2)cc1,inactive
9,COc1ccc(CN(C)C[C@@H]2OCCCC[C@@H](C)Oc3ccc(NC(=O)Nc4ccc(F)cc4)cc3C(=O)N([C@H](C)CO)C[C@H]2C)cc1,active
10,O=C(C[C@@H]1C[C@H]2c3cc(NC(=O)Cc4ccncc4)ccc3O[C@H]2[C@H](CO)O1)NCc1ccc2c(c1)OCO2,inactive
11,COc1ccc(C2=N[C@H](c3ccc(Cl)cc3)[C@H](c3ccc(Cl)cc3)N2C(=O)N2CCNC(=O)C2)c(OC(C)C)c1,inactive
12,Cc1noc(C)c1S(=O)(=O)Nc1ccc2c(c1)C(=O)N([C@@H](C)CO)C[C@@H](C)[C@H](CN(C)Cc1ccc(C(F)(F)F)cc1)OCCCC[C@@H](C)O2,inactive
13,C[C@@H]1CN([C@@H](C)CO)C(=O)Cc2cc(NC(=O)c3ccncc3)ccc2O[C@@H]1CN(C)Cc1ccncc1,inactive
14,CN1CCN(CCCN2c3ccccc3Sc3ccc(C(F)(F)F)cc32)CC1.Cl.Cl,active
15,CC12CCC3c4ccc(O)cc4CCC3C1CCC2=O (stereo not drawn),inactive
16,CN1CCN(C(=O)C[C@H]2CC[C@H]3[C@H](COc4ccc(NC(=O)C5CCCCC5)cc4C(=O)N3C)O2)CC1,inactive
17,COc1ccc(CN(C)C[C@@H]2Oc3ccc(NC(=O)Cn4cnnn4)cc3CC(=O)N([C@H](C)CO)C[C@@H]2C)cc1,inactive
18,C[C@@H]1CN([C@@H](C)CO)C(=O)c2cc(NS(=O)(=O)c3cn(C)cn3)ccc2O[C@H]1CN(C)S(=O)(=O)c1cccs1,active
19,COc1ccc(NC(=O)N(C)C[C@H]2Oc3ccc(NC(=O)CCCCCC(=O)Nc4ccccc4N)cc3CC(=O)N([C@H](C)CO)C[C@H]2C)cc1,inactive
20,COc1ccc(S(=O)(=O)N(C)C)cc1,inactive
21,CC(C)CC#Cc1ccc2c(c1)O[C@@H](CN(C)CC1CCOCC1)[C@H](C)CN([C@@H](C)CO)S2(=O)=O,active
